Experimental findings from ChEMBL document CHEMBL1857833, “Screening and optimization of specific chemical series against human African Trypanosomiasis (HAT)” are described below.

The structures appear in SMILES notation. Screen size: about 4,400 compounds; about 390 (8.9%) showed an effect of 50% or more. The sample as a whole holds a higher share of strong results than the screen did.

The assay relates to Trypanosoma brucei. As to the kind of experiment: DNDI: Inhibition of Human African Trypanosomiasis, SBRI 427, in vitro at 2 ug.mL-1. It counts as functional.
One may read the % inhibition as the relative decrease from the control value, in per cent. On to `O/N=C(/c1ccnc(Oc2cc(Cl)ccc2Cl)c1)N1CCC=N1`, for which the “% inhibition” value was 32%.
For `COc1ccc(-c2nc(CNCCc3ccc(C)cc3)co2)cc1`, the “% inhibition” value came out at -3%.
The result for `Oc1ccc(-c2nc(CNC34C[C@H]5C[C@@H](C3)C[C@@H](C4)C5)co2)cc1` reads 23%.
As to `Cc1cccc(-c2nc(Cn3cc(C=O)nc3C)co2)c1`, the “% inhibition” value came out at 1%.
On to `N#CCCN(Cc1coc(-c2ccc(C(F)(F)F)cc2)n1)CC1CCCO1` (stereo not given), for which the “% inhibition” value is -3%.
For `CCOc1ccccc1-c1nc(CN(C)CC(C)C)co1`, the “% inhibition” value was 3%.
On to `COc1cccc(CN/C(=N\O)c2ccnc(Oc3cccc4cccnc34)c2)c1`, for which the “% inhibition” value was 35%.
Turning to `O/N=C(\NCC1CCCO1)c1ccc(Oc2ccc(Cl)cc2)nc1` (stereo not given), the “% inhibition” value is 47%.
In the case of `CCN(Cc1coc(-c2ccc(F)cc2)n1)c1ccc2c(c1)OCO2`, the “% inhibition” value is given as -2%.
As for `CC(=O)c1ccc(N/C(=N\O)c2cccnc2Oc2ccccc2OCc2ccccc2)cc1`, the “% inhibition” value is recorded as -2%.
Consider `CCOc1cccc(Oc2ncccc2/C(N)=N/O)c1`, for which the “% inhibition” value was 10%.
Under `Cc1ccc(CCNCc2coc(-c3ccc(Cl)cc3Cl)n2)cc1` stands -7%; under `CCc1ccc(Oc2ncccc2/C(=N/O)NCCOC)cc1`, 86%; under `CSc1ccc(Oc2nc(C)ccc2/C(=N/O)N2c3ccccc3CCC2C)cc1C` (stereo not given), 0%.
Under `CCN(Cc1coc(-c2ccccc2F)n1)c1ccc(C)cc1` stands -32%; under `COc1cc(C)ccc1Oc1nc(C)ccc1/C(=N/O)NCC1CC1`, 100%; under `Brc1ccccc1-c1nc(CNC2CCN(Cc3ccccc3)C2)co1` (stereo not given), -6%.
As for `C=CCN(C)Cc1coc(-c2ccc(OC)cc2)n1`, the “% inhibition” value stood at 18%.
The result for `CC1CCCN1/C(=N\O)c1cccnc1Oc1ccc(Cl)cc1` (stereo not given) reads -13%.
Consider `O/N=C(\NCC1CC1)c1ccc(Oc2cccc3c2CCCC3)nc1`, for which the “% inhibition” value is recorded as 77%.
Regarding `CN1CCCC1CCNCc1coc(-c2ccc(Br)cc2)n1` (stereo not given), the “% inhibition” value amounted to 97%.
For the compound `Cc1cccc(Oc2nc(C)ccc2/C(=N/O)N2Cc3ccccc3C2)c1`, the “% inhibition” value turned out to be 3%.
For `Cc1ccccc1-c1nc(CN(C)C2CCN(C)CC2)co1`, the “% inhibition” value is 28%.
Regarding `COc1cccc(-c2nc(CN(C)C(C)(C)C)co2)c1`, the “% inhibition” value turned out to be 31%.
Under `CCCCN(CCCC)CCCNCc1coc(-c2ccc(F)cc2)n1` stands 1%; under `Brc1ccccc1-c1nc(CNCc2cccc3ccccc23)co1`, -1%; under `Cc1cccc(-c2nc(CNCc3ccncc3)co2)c1`, -16%.
On to `COCC(C)N/C(=N\O)c1ccc(Oc2cc(C)cc(C)c2)nc1` (stereo not given), for which the “% inhibition” value was 1%.
In the case of `N/C(=N\O)c1ccc(Oc2cccc3c2CCCC3)nc1`, the “% inhibition” value turned out to be 19%.
On to `CC(C)CN/C(=N\O)c1ccnc(Oc2ccc(Cl)cc2)c1`, for which the “% inhibition” value is 25%.
Under `O/N=C(\NC1CCCCC1)c1ccnc(Oc2ccc(F)c(Cl)c2)c1` stands 88%; under `Cc1ccccc1-c1nc(CNCCN2CCOCC2)co1`, 6%.
As to `Cc1ccc(/C(N)=N/O)c(Oc2cccc3ccc(C)nc23)n1`, the “% inhibition” value is given as 13%.
`Clc1ccccc1-c1nc(CN2CC=CCC2)co1`: the “% inhibition” value is reported as 14%.
As to `Cc1ccccc1CNCc1coc(-c2ccc(O)cc2)n1`, the “% inhibition” value is on record as 1%.
On to `O/N=C(\NCC1CC1)c1cccnc1Oc1ccc2ccccc2c1`, for which the “% inhibition” value is listed as 99%.
Take `O/N=C(\NCC1CCCO1)c1ccc(Oc2cc(Cl)ccc2Cl)nc1` (stereo not given): the “% inhibition” value was 34%.
As to `COc1ccc(Oc2ncccc2/C(=N/O)NCc2ccccc2)cc1`, the “% inhibition” value was determined as 86%.
The result for `COc1ccc(-c2nc(CNC(C)c3cccc4ccccc34)co2)cc1` (stereo not given) reads 13%; that for `COc1ccccc1CN/C(=N\O)c1ccc(Oc2cc(C)cc(C)c2)nc1`, -8%.
Regarding `O=c1c(Cl)cn(Cc2coc(-c3ccc(C(F)(F)F)cc3)n2)cc1Cl`, the “% inhibition” value turned out to be -5%.
With `O/N=C(\NCc1ccncc1)c1ccc(Oc2ccc3oc4ccccc4c3c2)nc1`, the “% inhibition” value turned out to be -14%.
Take `CCc1ccc(Oc2ncccc2/C(=N/O)NCCN(C)C)cc1`: the “% inhibition” value is 5%.
Under `COCC(C)N/C(=N\O)c1cccnc1OCC(C)C` (stereo not given) stands 5%; under `Clc1ccccc1-c1nc(CN(CCc2ccccc2)Cc2ccccc2)co1`, 17%; under `Cc1cc(C)cc(Oc2ccc(/C(=N/O)NCC(C)(C)C)cn2)c1`, 98%.
With `Cc1ccc(/C(=N/O)NC2CCCCC2)c(Oc2ccc3ccccc3c2)n1`, the “% inhibition” value was 97%.
The result for `Cc1ccc(Oc2ccc(/C(=N/O)N3CCN(c4ccccc4)CC3)cn2)c(C)c1` reads 18%; that for `CC(C)c1ccc(N/C(=N\O)c2cccnc2OCC(C)(C)C)cc1`, 14%; that for `Cc1ccccc1-c1nc(CNC[C@@H]2CCCO2)co1`, -1%.
`CC1CCCC(NCc2coc(-c3cccc(F)c3)n2)C1C` (stereo not given): the “% inhibition” value is 10%.
Turning to `Cc1ccc(Oc2ncccc2/C(N)=N/O)c2c1CCC2`, the “% inhibition” value turned out to be 9%.
Consider `O=C(C1CCCO1)N1CCN(Cc2coc(-c3ccc(C(F)(F)F)cc3)n2)CC1` (stereo not given), for which the “% inhibition” value is on record as 4%.
Regarding `Cc1ccc(-c2nc(CNc3cc(C)nn3-c3ccccc3)co2)cc1`, the “% inhibition” value is on record as 10%.
In the case of `Cc1ccc(/C(=N/O)N2CCCc3ccccc32)c(Oc2cccc(F)c2)n1`, the “% inhibition” value worked out at 93%.
Take `Cc1ccc(/C(=N/O)N2CCCCC2)c(Oc2cc(Cl)ccc2Cl)n1`: the “% inhibition” value came to 33%.
Under `CCOc1cccc(-c2nc(CNCCN3CCOCC3)co2)c1` stands -2%; under `Cc1cc(C)n(/C(=N\O)c2ccc(Oc3ccc4ccccc4c3)nc2)n1`, 12%; under `COc1ccc(Oc2nc(C)ccc2/C(=N/O)N2CCCC2C)cc1` (stereo not given), -10%.
Regarding `CC1CC(N/C(=N\O)c2cccnc2Oc2ccc(C(C)C)cc2)CC(C)(C)C1` (stereo not given), the “% inhibition” value was 98%.
For `CCN(Cc1coc(-c2ccccc2Cl)n1)c1cccc2ccccc12`, the “% inhibition” value is listed as -6%.
`CC1CCCC(C)N1/C(=N\O)c1ccnc(Oc2ccc(F)c(Cl)c2)c1` (stereo not given): the “% inhibition” value is listed as 9%.
Regarding `O/N=C(\Nc1ccccc1)c1ccc(Oc2ccc3ccccc3c2)nc1`, the “% inhibition” value is -7%.
Turning to `COc1cc(-c2nc(Cn3ccnc3C)co2)cc(OC)c1OC`, the “% inhibition” value was found to be -1%.
Regarding `O/N=C(\NCC1CCCO1)c1cccnc1OCC1CCCCC1` (stereo not given), the “% inhibition” value came to 5%.
For `CN(Cc1coc(-c2ccccc2Cl)n1)CC1OCCO1`, the “% inhibition” value came to 8%.
With `O/N=C(/c1cccnc1Oc1ccccc1F)N1CCOCC1`, the “% inhibition” value was determined as 13%.
As to `CCOc1ccccc1-c1nc(Cn2nc(N)cc2C)co1`, the “% inhibition” value was 5%.
As to `Cc1cc(C)n(/C(=N\O)c2ccnc(Oc3cccc4c3CCCC4)c2)n1`, the “% inhibition” value is reported as 57%.
For `COCC(C)N/C(=N\O)c1ccc(Oc2ccc3ccccc3c2)nc1` (stereo not given), the “% inhibition” value is 76%.
